Data taken from the supplement of paper PMC3334620.
In all, about 33,000 sequences were measured (“E-score (-0.5 to 0.5)”: median about -0.011, highest 2% from about 0.28 on). This is one part of a sample in which the highest values are shown more often than they occur.

The sequences below were run against T1, Gcr1 (UniProt P07261) (assay: PBM E-score (8-mer binding enrichment) (E-score (-0.5 to 0.5)); higher = stronger / more preferred TF binding). Settings: protein concentration: 100 nM; construct: GST-full length.
T1 sequence: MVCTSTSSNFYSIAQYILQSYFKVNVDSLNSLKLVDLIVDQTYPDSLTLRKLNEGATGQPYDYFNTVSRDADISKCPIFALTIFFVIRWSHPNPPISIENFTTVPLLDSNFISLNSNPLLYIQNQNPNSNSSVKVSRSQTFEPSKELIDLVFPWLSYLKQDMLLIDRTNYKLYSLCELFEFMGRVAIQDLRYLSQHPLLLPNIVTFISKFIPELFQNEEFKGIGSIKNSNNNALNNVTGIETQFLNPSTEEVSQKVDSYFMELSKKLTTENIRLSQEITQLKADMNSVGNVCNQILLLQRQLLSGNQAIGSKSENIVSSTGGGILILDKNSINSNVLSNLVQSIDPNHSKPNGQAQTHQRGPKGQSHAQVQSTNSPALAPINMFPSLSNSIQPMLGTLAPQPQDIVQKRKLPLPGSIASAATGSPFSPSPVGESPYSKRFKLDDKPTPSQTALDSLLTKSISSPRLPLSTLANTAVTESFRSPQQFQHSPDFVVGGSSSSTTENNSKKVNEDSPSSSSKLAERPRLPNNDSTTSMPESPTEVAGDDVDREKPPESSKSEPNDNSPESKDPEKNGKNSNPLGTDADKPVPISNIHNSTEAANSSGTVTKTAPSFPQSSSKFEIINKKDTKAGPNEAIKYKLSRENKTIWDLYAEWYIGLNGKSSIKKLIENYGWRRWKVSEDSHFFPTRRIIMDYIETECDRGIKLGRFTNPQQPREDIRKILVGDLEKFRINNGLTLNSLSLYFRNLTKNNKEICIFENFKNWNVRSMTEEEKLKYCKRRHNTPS
In short: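 Bound GST-tagged yeast transcription factors, applied at about 100-200 nM to double-stranded universal all-10-mer Agilent arrays, were detected with fluorescent anti-GST. Scans were normalised with masliner. A modified Wilcoxon-Mann-Whitney statistic, the E-score, was assigned to each ungapped eight-base word pooled with its reverse complement by the Universal PBM Analysis Suite.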

Row | Sequence | PBM E-score
1 | CCTCTATA | 0.266
2 | CAAGCGCG | -0.0724
3 | ATAAGAAA | 0.171
4 | GGGCTCGA | -0.0878
5 | AGCTTATG | 0.0485
6 | AGCGTCCA | 0.437
7 | CCATCGTA | -0.145
8 | CCACAAAG | 0.16
9 | CGGCTCCA | 0.0712
10 | ACGGTAGA | 0.138
11 | GCAGCTAC | 0.267
12 | CAGTGCCA | -0.0969
13 | CGCTCCCA | 0.132
14 | ACCGGAAT | 0.185
15 | GGCTTCAC | -0.14
16 | AAAGAAGC | 0.262
17 | GAAGCCCC | 0.381
18 | GAAGCTCC | 0.309
19 | TGACTCCA | 0.0388
20 | AGCCAAGC | -0.0873
21 | AGGCAGAT | 0.0845
22 | CGAGCCCA | -0.119
23 | CTCCTGAA | 0.085
24 | AAGAGAGC | -0.276
25 | GTCCAGAA | 0.0699

Row | Sequence | PBM E-score
26 | CTAGTGGA | 0.298
27 | CGTGCCGA | -0.0978
28 | CGGGCTTA | 0.00411
29 | CACTTGAG | 0.00447
30 | AGAGCAGG | 0.0116
31 | GCGCCCGC | 0.315
32 | CATAGGCA | 0.0323
33 | ACTTGCAC | -0.126
34 | GAGATTCA | -0.0394
35 | AGGCTTCG | 0.00576
36 | AAATCCAT | 0.129
37 | ACTATTGC | 0.0299
38 | CCACTAGA | 0.235
39 | AAAGCTGA | 0.113
40 | CTCATTCC | 0.0687
41 | GTATTTAA | 0.117
42 | CGGCACCA | 0.245
43 | CGCATAAA | 0.0544
44 | AGAGGATG | 0.315
45 | CCTGAGAC | -0.0674
46 | AGTGGCTG | 0.312
47 | CAGGCAGA | -0.0141
48 | ATTTTTTG | 0.228
49 | ACAAGATC | 0.0465
50 | CTGTTGGA | 0.103

Row | Sequence | PBM E-score
51 | TGCTCCCA | -0.0935
52 | ATTTCCAA | 0.0988
53 | ACTTCCTC | 0.243
54 | GCACCCCA | 0.241
55 | AGCATCAA | 0.0409
56 | GGAGCCCC | 0.265
57 | GTTTGGGA | -0.0986
58 | CCTAGAGG | 0.0618
59 | CCATCCGG | -0.0299
60 | AACTGGAG | 0.115
61 | AGGCGCCT | 0.321
62 | AATAGACA | -0.116
63 | CCGGGACA | -0.0293
64 | GACGGACA | -0.264
65 | ATCAGCCG | -0.264
66 | AGGATTGA | 0.106
67 | GGCTGCCC | 0.272
68 | CCGGAACC | 0.325
69 | GAGCGACA | -0.0391
70 | TAGCGCCA | 0.181
71 | GATTTCAC | -0.0263
72 | ATTTATGC | 0.0089
73 | TATTTAAA | 0.243
74 | AATACAAT | -0.0331
75 | ATTCCACG | 0.0676

Row | Sequence | PBM E-score
76 | AGAGGAAG | 0.385
77 | ACAGCTTA | -0.0153
78 | AGAACCAC | 0.035
79 | ACTCAATA | 0.156
80 | CCGCATCG | -0.0819
81 | AAGATGCA | 0.0396
82 | GGTATCTA | 0.292
83 | CTAGGAAC | 0.149
84 | AACCAGAC | -0.0315
85 | CCCATTTC | -0.0272
86 | ATAGGATA | -0.0284
87 | AGTATAAA | 0.0707
88 | GGAATTCA | 0.192
89 | ACCACTGA | 0.0982
90 | TATCCCCA | 0.052
91 | GAAGCGGA | 0.328
92 | GATGCTAA | 0.372
93 | AAGTAGCT | 0.208
94 | CCGCATCC | 0.31
95 | ACTGTGCT | -0.231
96 | CAGCTGCC | 0.352
97 | AATAAGAT | 0.0233
98 | AAGGATGC | 0.313
99 | CAAGTGGC | 0.146
100 | CCGGTATA | 0.191

Row | Sequence | PBM E-score
101 | GCGGAAAC | -0.0701
102 | ACGGAAGT | -0.0172
103 | GCCAGCCC | -0.0556
104 | GATACCAC | 0.329
105 | CTGGGTGC | 0.244
106 | TCGTATAA | 0.286
107 | GTACTTTA | 0.107
108 | GAAGACGA | 0.198
109 | CAGGTCAA | -0.173
110 | AATAGGAA | 0.352
111 | CGCATCGA | 0.0887
112 | ATGATTTC | -0.142
113 | CACTCCCG | -0.134
114 | CGAGCTTC | 0.371
115 | CGGGATCA | 0.245
116 | AGTCTCGC | -0.154
117 | AGTGCCGA | -0.0356
118 | CCGGCGCG | -0.112
119 | TAGTCTGA | -0.0964
120 | CGCAGTTA | 0.15
121 | AGCTTCCG | 0.433
122 | CCACAAAA | 0.282
123 | CCCCAGAC | 0.0344
124 | GGACGTCC | 0.291
125 | GGGGACCA | 0.194

Row | Sequence | PBM E-score
126 | AATTGTTA | 0.116
127 | GGGGGCGA | -0.0875
128 | GAAGCTTC | 0.339
129 | CCGGTTCG | -0.0186
130 | CCGCTTCC | 0.346
131 | CTGGTATA | -0.0854
132 | CGGGCTGC | 0.234
133 | GATGCCCC | 0.248
134 | AAGGAAGC | 0.452
135 | CCAAGGTC | -0.0561
136 | CGAGCTTA | -0.185
137 | GATTAAGC | 0.0627
138 | AAGCGTCG | 0.0188
139 | CCACAAAC | 0.19
140 | CGTTCCAA | 0.03
141 | AGGCTATC | -0.243
142 | GTCCGAAA | 0.212
143 | GCTTCCGA | 0.386
144 | AGATGCTA | 0.25
145 | AAGACGCC | 0.349
146 | ACGAATCC | 0.288
147 | CACCAGAA | 0.15
148 | CCCCGCCC | 0.338
149 | ACCACTAT | 0.356
150 | AGATTGTA | -0.193

Row | Sequence | PBM E-score
151 | CAATCTCC | 0.0196
152 | CCCCACAA | 0.305
153 | AGAGGGAA | -0.176
154 | CATCTTGG | -0.102
155 | GGCAGCCC | 0.324
156 | AGACACTA | -0.0252
157 | ACCTATAA | 0.0515
158 | AGAAGCCT | 0.273
159 | ACAGAAAA | -0.076
160 | AGTGCCCA | 0.0254
161 | AACTACTG | -0.0124
162 | ACGAACCT | -0.0495
163 | CAATTGGG | -0.0107
164 | GTCCAAGA | 0.149
165 | AGGGAAGC | 0.281
166 | GCACCACC | -0.0802
167 | ACACAAGG | -0.0735
168 | TGCGTCCA | 0.0639
169 | AATCCGTC | -0.0275
170 | GACTTTCA | 0.0748
171 | TACCAGCA | 0.0312
172 | ATGCATCA | -0.0769
173 | AACGCCTC | -0.0454
174 | ACGCATCG | -0.00937
175 | AATAAGAA | 0.328
